A selection: hits, their analogues and other compounds. The true share with any hit is near 2.1%.
CHT inh: inhibits the human high affinity choline transporter | B-score at 10 µM | AID 488975 | Q9GZV3 | CHT-expressing cells, membrane potential dye, choline response; active compounds read low | hit rate 0.86% among 310,000;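 active means B-score over 3 SD under the library average, and starting fluorescence ratio not unusually high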;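 further: choline stimulus applied at its EC90 after an EC20 pre-addition; B-score computed on integrated fluorescence ratio after choline addition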
PGE2 EP2 inh: inhibitors of human EP2 prostaglandin E2 receptor. C6 glioma cells expressing human EP2, cAMP TR-FRET; cells stimulated with saturating PGE2. P43116. hit rate 0.52% among 260,000. inhibition, % at 25 µM. AID 1422;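 active means percent inhibition above 40 after rounding to a whole number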;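 further: rat C6 glioma host cells with rolipram phosphodiesterase inhibitor present; the protocol text gives 20 µM as final concentration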
Target sequence (P43116 whole entry, looked up): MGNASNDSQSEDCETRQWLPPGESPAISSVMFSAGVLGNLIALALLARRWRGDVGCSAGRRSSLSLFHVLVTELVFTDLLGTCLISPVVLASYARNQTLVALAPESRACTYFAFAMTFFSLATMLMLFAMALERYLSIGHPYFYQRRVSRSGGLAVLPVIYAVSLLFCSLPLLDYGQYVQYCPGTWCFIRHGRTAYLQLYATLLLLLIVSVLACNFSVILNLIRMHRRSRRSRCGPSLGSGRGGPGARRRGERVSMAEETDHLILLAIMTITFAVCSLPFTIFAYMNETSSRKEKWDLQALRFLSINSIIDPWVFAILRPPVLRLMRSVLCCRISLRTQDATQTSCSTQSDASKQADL
EP2 modulator: modulates human prostaglandin E2 receptor EP2 signaling; hit rate 0.83% among 260,000; induction, % at 25 µM; P43116; AID 940; EP2-expressing cells, cAMP HTRF FRET, PGE2 co-stimulation;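 active means compounds whose cAMP rise, as percent of the full-agonist control response, exceeds 60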;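 further: rat C6 glioma line stably carrying human EP2 under a CMV promoter; the protocol text gives 20 µM as final concentration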
CHT allo act: allosterically activates the human high affinity choline transporter. CHT-expressing cells, membrane potential dye, choline EC20; active compounds read high; LV-AA mutant CHT in HEK293 cells. B-score at 10 µM. hit rate 0.49% among 310,000;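 active means initial fluorescence not abnormally high and integrated response B-score, plate-corrected, over 3 SD above library mean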
EP2 cAMP induct: human EP2 receptor cAMP induction, negative in counter-screens; hit rate 47% among 1,300; calls only at 20 µM (by protocol); shares compounds with EP2 modulator; C6 glioma EP2 cells, cAMP HTRF induction; plus low (about EC15) PGE2 agonist;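 active means cAMP induction above 50% in the main assay while under 30% in all four parallel counter assays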;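 further: rat C6 glioma cells stably expressing human EP2 receptor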
Hits are given with their value; - = inactive; . = no result shown; + = active, no number.

SMILES | CHT inh | PGE2 EP2 inh | EP2 modulator | CHT allo act | EP2 cAMP induct
O=C(O)C(O)Cc1c[nH]c2ccccc12 (configuration not stated) | - | - | - | - | .
CCn1c2ccccc2c2nc3ccccc3nc21 | - | - | 62 | - | -
C=CCc1cccc(C=Nc2c[nH]c(=O)[nH]c2=O)c1O | - | . | . | - | .
Cn1c(=O)c2c(ncn2CCSS(=O)(=O)O)n(C)c1=O | . | - | 61 | . | -
Cc1cc(C)c2cc(C#N)c(SCC(=O)Nc3ccccc3)nc2c1 | . | - | - | . | .
COc1ccc2cc3c(N)nn(C(=O)C4CCC(C(C)(C)C)CC4)c3nc2c1 (configuration not stated) | - | - | 69 | - | -
O=C(O)c1cccc(NN=C2c3ccccc3-c3ccccc32)c1 | . | - | 75 | . | -
COC(=O)c1c(NC(=O)c2ccccc2N(C)S(=O)(=O)c2ccccc2)sc2c1CCCC2 | . | - | - | . | -
CCOC(=O)c1sc2nccc(N(C)C)c2c1N=CNOCc1ccccc1 | - | - | 74 | - | +
Cc1cc(=O)[nH]c2ccc(Cl)cc12 | - | - | - | - | .
COC(=O)c1c(NC(=O)C2CC2)sc(C(=O)Nc2ccccc2F)c1C | . | - | - | . | .
CC1CN(c2ccc([N+](=O)[O-])cc2C#N)CC(C)O1 (configuration not stated) | - | - | - | - | .
Cc1cc(NCCN2CCOCC2)n2c(nc3ccccc32)c1C#N | - | - | - | - | .
Cc1ccc2[nH]c(=O)c(CN(Cc3cccs3)S(=O)(=O)c3cccc4nsnc34)cc2c1 | . | - | - | . | .
CCOc1ccc(NC(=S)N(Cc2cc3cccc(C)c3[nH]c2=O)C2CCCC2)cc1 | . | - | - | . | .
Cc1ccc(-c2cccc(C(=O)NCc3ccccc3)n2)c2ccccc12 | - | - | 66 | - | +
CCC(=O)N(CCCN(C)C)c1nc(-c2cc(OC)ccc2OC)cs1 | - | - | - | - | .
COc1ccc(C(=O)NCCCN2CCOCC2)cc1OC | - | - | 68 | - | -
O=C1/C(=C/c2cccnc2)SC(=NCc2ccccc2)N1Cc1ccccc1 | - | - | 66 | - | +
C/C(=C\C1CCCCC1)C(NC(=O)c1ccc(C(F)(F)F)cc1)c1ccc(-c2ccccc2)cc1 (configuration not stated) | - | - | . | - | .
CC1=C/C(=C(/c2ccc(O)c(C)c2)c2ccccc2C(=O)O)C=CC1=O | . | - | - | . | -
Cc1cc(C)cc(C(=N)c2ccccc2Cc2cccc3ccccc23)c1 | . | - | - | . | -
CC(=O)N(c1cccc(Br)c1)C1C=CS(=O)(=O)C1 (configuration not stated) | - | - | 69 | - | -
CCCc1nc(SC2CCCC2)c2c(=O)n(C)c(=O)n(C)c2n1 | - | - | 79 | - | +
COc1cc(-c2nc(-c3cccc(C(F)(F)F)c3)no2)cc(OC)c1OC | - | - | 72 | - | +
SMILES | CHT inh | PGE2 EP2 inh | EP2 modulator | CHT allo act | EP2 cAMP induct
CCOC(=O)c1c(CC(C)C)csc1NC(=O)CCl | - | . | 74 | - | -
O=C(Nc1cccc(NC(=O)c2ccc([N+](=O)[O-])o2)c1)c1ccco1 | - | . | . | - | .
CCCCc1n[nH]c(=S)n1Cc1ccc(Cl)cc1 | - | - | - | - | -
COc1ccccc1/C=C/C(=O)OCC(=O)Nc1ccccc1Sc1ccccc1 | - | - | 71 | - | +
CCOc1ccc(C2=NNC(c3cccnc3)=Nc3ccccc32)cc1OCC | . | - | - | . | .
CC/C(=C\C1CCCCC1)C(NP(=O)(c1ccccc1)c1ccccc1)c1ccccc1 (configuration not stated) | - | - | 70 | - | +
CCOC(=O)c1c(NC(=O)CSc2nnnn2-c2ccccc2)sc2c1CCC(C)C2 (configuration not stated) | - | - | - | - | .
O=C1CC(O)(c2ccccc2)C(c2ccccc2)=C1c1ccccc1 (configuration not stated) | - | - | 76 | - | +
O=C(O)CCC/C=C\C[C@@H]1[C@@H](/C=C/[C@H](O)C2Cc3ccccc3C2)[C@@H](F)C[C@@H]1O | . | - | - | . | .
O=C(c1ccc(Br)o1)N(Cc1ccccc1)Cc1ccccc1 | - | . | - | - | +
C#CCn1c(S(=O)(=O)Cc2ccc(F)cc2)nc(-c2ccccc2)c1-c1ccccc1 | - | - | 65 | - | +
CCOC(=O)c1c(NC(=O)CSc2ncnc3[nH]ncc23)sc2c1CCC(C)C2 (configuration not stated) | - | - | 66 | - | -
COc1ccc2c(c1)[nH]c1c(=O)n(CCCN3CCOCC3)cnc12 | - | - | - | - | .
C=CCSC[C@@H](N)C(=O)O | . | - | - | . | .
CCC(=O)NC(c1ccccc1OC)c1ccc2cccnc2c1O (configuration not stated) | - | - | - | - | .
CC(NC(=O)c1ccc(Cl)cc1)c1n[nH]c(=S)n1C (configuration not stated) | . | - | - | . | .
CCOc1ccc(-n2c(N)c(C(=O)NCc3ccco3)c3nc4ccccc4nc32)cc1 | - | - | - | - | .
Cc1cc2cc(C(c3nnnn3CCc3ccccc3)N3CCSCC3)c(=O)[nH]c2cc1C (configuration not stated) | . | - | - | . | .
COc1ccc(-c2cc(=O)oc3c(C)c(OCC(=O)NCCCn4ccnc4)ccc23)cc1 | - | . | . | - | .
CC(C)(CC(=O)O)CC(=O)O | - | . | . | - | .
C=CCOc1ccccc1CNc1cccc(F)c1 | - | - | 72 | - | -
Cc1nc2c(-c3ccccc3)c(C)nn2c(C)c1CCC(=O)N1CCOCC1 | - | - | 78 | - | -
O=S(=O)(Nc1ccc(Cl)cn1)c1cccc(S(=O)(=O)c2ccc(Cl)cc2)c1 | . | - | - | . | .
CCCN1CCN(C(=O)c2nn(-c3ccc(OC)cc3)c(=O)c3c2c2ccccc2n3C)CC1 | - | - | - | - | .
Cc1ccc(C(=O)NCCCN2CCOCC2)cc1Cl | - | . | . | - | .
SMILES | CHT inh | PGE2 EP2 inh | EP2 modulator | CHT allo act | EP2 cAMP induct
Cc1ncc(-c2ccncc2)c(C2CCCN(C(=O)C3CC3)C2)n1 (configuration not stated) | . | . | - | . | .
Cn1c(=O)c2c(SCc3cccnc3)nc(CC(C)(C)C)nc2n(C)c1=O | - | - | - | - | +
CCC(=O)/C=C/n1c(=S)oc2ccccc21 | . | - | - | . | .
Cc1cc(C)cc(NC(=O)CN2c3cccc4cccc(c34)S2(=O)=O)c1 | . | - | - | . | .
C(=C\c1ccccc1)/CN1CCN(c2ncnc3c2oc2ccccc23)CC1 | - | - | - | - | .
Cc1cc(Nc2ccccc2)nc(NCc2ccccc2)n1 | - | - | - | - | .
CC1(C)Cc2c(C#N)c(N3CCCC3)nc(-c3ccco3)c2CO1 | - | - | 76 | - | -
Cc1sc2ncn3ncnc3c2c1C | - | - | - | - | .
S=c1[nH]cc(-c2ccccc2)n1-c1ccccc1 | - | - | 75 | - | -
O=C(c1ccccc1)c1cnc2ccc(Cl)cc2c1N1CCOCC1 | - | - | - | - | .
N#Cc1ccc(C(=O)Nc2cccc3ccccc23)c(F)c1 | - | . | . | - | .
CSc1nc2nccc(-c3ccc(-c4ccccc4)cc3)n2n1 | - | - | 70 | - | -

High-throughput results as filed in PubChem BioAssay.
